# Results reported in PubChem BioAssay AID2315 (National Center for Advancing Translational Sciences (NCATS), 2010).
# Among all 290,000 compounds or so, about 27,000 (9.3%) were called active. This excerpt belongs to a sample that is enriched for actives. Values without a mark were called inactive. Cut-off read from the data, not from the text of the source: active = inhibition mostly above about 28% (no sharp cut-off); inactive = mostly below about 43%.
# Assay: A qHTS for Small Molecule Inhibitors of Shiga Toxin; note: 0% is about no effect
# Settings: Vero cells, Shiga toxin protein synthesis inhibition reporter; at 38.7 µM, active compounds read high
row,Compound,inhibition
1,O=C(NC(=S)N1CCCCC1c1cccnc1)c1ccccc1 (stereo not drawn),3.14%
2,COC(=O)c1ccc(NC(=O)CSc2nncn2-c2cccnc2)cc1,29.9%
3,COc1cccc2c(N/N=C/c3ccco3)cc(C)nc12,63.5%
4,O=C(N/N=C/c1ccco1)c1ccc(C(=O)N/N=C/c2ccco2)o1,-3.95%
5,CN(C)c1ccnc2sc(C(=O)c3ccccc3)c(N)c12,25.4% (active)
6,Cc1c(Cl)c([N+](=O)[O-])nn1CC(=O)NCCCN1CCOCC1,-6.5%
7,CCOC(=O)CSc1nnc(CNc2nc(-c3ccccc3)cs2)n1C,9.53%
8,O=C(c1ccco1)N1CCN(c2cccc(Cl)c2)CC1,24.3% (active)
9,N#C[C@]1(S(=O)(=O)c2ccccc2)C[C@@H]2ON=C(c3cccc(Br)c3)[C@@H]2C1,-6.42%
10,O=S(=O)(Nc1ccc(Oc2ncccn2)c(Cl)c1)c1ccc(F)cc1,-3.73%
11,CC(=O)Nc1cccc(-c2csc(Nc3cccc(C)n3)n2)c1,103% (active)
12,C=CCn1c(-c2sc(-c3ccccc3)nc2C)n[nH]c1=S,24.9%
13,Cc1noc(NS(=O)(=O)c2ccc(NC(=O)C34CCC(CC3)C4)cc2)c1C,0.59%
14,CSCCNC(=O)c1ccc2nc(Cc3ccccc3F)oc2c1,49.7% (active)
15,COc1ccc2c(CC(=O)N3CCc4cc(OC)c(OC)cc4C3)coc2c1,-3.55%
16,Cc1ccc(NC(=O)CCC(=O)c2ccc(Br)cc2)cc1,-4.63%
17,O=C(Nc1cccc(-c2cscn2)c1)C1CCN(Cc2ccsc2)CC1,-4.07%
18,O=C(NCc1ccccc1Cl)C1CCCO1 (stereo not drawn),19.8%
19,CCOc1ccc(N(C(=O)c2snc(C(N)=O)c2N)C(C(=O)NCC2CCCO2)c2c[nH]c3ccccc23)cc1 (stereo not drawn),-13.1%
20,CC(C)CC(=O)N/C(N)=N/c1nc2ccccc2s1,61.6% (active)
21,CCc1ccccc1S(=O)(=O)Cc1ccc(C(=O)NCCc2ccccc2)o1,6.5%

row,Compound,inhibition
1,O=C(COc1ccccc1[N+](=O)[O-])NC1CC1,19.4%
2,Cc1ccc(Nc2nc(N3CCOCC3)nc(N3CCOCC3)n2)cc1Cl,5.42%
3,Cc1c(C(=O)NCC2CCCO2)sc2nc(-c3ccccc3)cn12 (stereo not drawn),93% (active)
4,Cc1ccccc1NC(=O)CCNS(=O)(=O)c1ccc2[nH]c(=O)oc2c1,-2.35%
5,CC(=O)c1cccc(NC(=S)N2CCCC2)c1,12.2%
6,O=C(C1CCC1)N1CCN(c2ccccc2)CC1,-2.3%
7,Cc1cccc(C(=O)N2CCc3c([nH]c4ccccc34)C2CC(C)C)n1 (stereo not drawn),52.7% (active)
8,Oc1ccc2nc(Cc3ccccc3)[nH]c2c1,54.8%
9,COCc1ccc(C(=O)NC2CC(C)(C)Cc3c2cnn3-c2ccc(C)cc2)o1 (stereo not drawn),21.9%
10,Cc1ccccc1C(=O)NC(=S)NC1CC1,24.6%
11,O=C(CSc1nc(O)c(Cc2ccccc2)c(=O)[nH]1)Nc1nc2c(s1)CCCC2,40.8% (active)
12,COc1ccc(CC(=O)NC(C)CCc2ccccc2)cc1 (stereo not drawn),-4.86%
13,Cc1ccc(NC(=O)Nc2cccc(C(F)(F)F)c2)nc1,52.4%
14,COc1ccc(NC(=O)CCn2ccnc2)c(OC)c1,-6.3%
15,O=C(N/N=C/c1ccc2c(c1)OCO2)c1ccc(Cn2cc([N+](=O)[O-])cn2)o1,39.5% (active)
16,CC(NCc1cccs1)C(=O)Nc1cc(Cl)cc(Cl)c1 (stereo not drawn),24.3%
17,COc1cccc2sc(Nc3nc(C)c(C(C)=O)s3)nc12,29.8%
18,CCOCCCN(C)C1CCN(C(=O)c2oc3ccccc3c2NC(=O)COc2cccc(C)c2)CC1,-8.02%
19,C=CCNC(=O)c1ccccc1SCc1c(C)noc1C,-38.8%
20,Cc1cc(Cl)c2oc(C(=O)NC(C)c3ccncn3)c(C)c2c1 (stereo not drawn),14.6%
21,CC(=O)c1ccc(NC(=O)c2ccc(-n3cncn3)c([N+](=O)[O-])c2)cc1,-21.9%

row,Compound,inhibition
1,O=CN1CCN(C(=O)c2ccc(Br)o2)CC1,17.4%
2,COc1ccccc1-n1cnc2cc(C(=O)NCC3CCCO3)ccc21 (stereo not drawn),-4.06%
3,COc1cc(/C=N/NC(=O)c2ccoc2C)ccc1OCCN1CCCCC1,29.5%
4,O=S(=O)([N-]c1nc2ccccc2nc1-[n+]1ccc(Cc2ccccc2)cc1)c1ccc(Br)s1,47.8% (active)
5,CCN(CC)S(=O)(=O)c1ccc(N2CCOCC2)c(NC(=O)C2COc3ccccc3O2)c1 (stereo not drawn),4.87%
6,Nc1nc(-c2ccccc2)cc(-c2ccccc2)n1,30.7% (active)
7,CCOc1ccc(NC(=O)Nc2ccc(N(C)C(C)=O)cc2)cc1,73.9% (active)
8,O=C(Nc1ccc(S(=O)(=O)N2CCCCCC2)cc1)c1c(F)cccc1F,22.1%
9,CSc1ncccc1C(=O)NC1CCCCCC1,27.5%
10,Cn1sc(NC(=O)c2ccccc2)nc1=O,33.6%
11,CCOC(=O)CC1(NC(=O)c2cc(COc3cncc(Cl)c3)on2)CCCCC1,-11.8%
12,CS(=O)(=O)Nc1cccc(C2=NN(S(=O)(=O)c3ccccc3)C(c3cccs3)C2)c1 (stereo not drawn),-11%
13,COc1cccc(C(=O)NNC(=O)/C=C/c2ccccc2)c1,-15.7%
14,COc1ccc(N2CCN(C(=O)c3cn(C)c4ccc(S(=O)(=O)N5CCOCC5)cc4c3=O)CC2)cc1,-3.12%
15,Cc1ccc(S(=O)(=O)NCCC(=O)Nc2cccc(S(N)(=O)=O)c2)cc1C,3.14%
16,COc1cc(-c2noc(C3CCCN(S(=O)(=O)c4cccc(Cl)c4)C3)n2)cc(OC)c1OC (stereo not drawn),-8.14%
17,O=C1CCN(Cc2ccccc2)CCN1[C@H](CSc1ccccc1)c1ccccc1,11%
18,O=C(Nc1ccc2nccnc2c1)c1ccco1,98.5% (active)
19,CC(NS(=O)(=O)c1ccc(Cl)cc1)C(=O)Nc1ccc2c(c1)OCCO2 (stereo not drawn),-5.73%
20,COc1ccc(C(=O)NCc2nnc(SCC(=O)NC3=NCCS3)n2C)cc1,-9.89%
21,C=CCSc1nc2ccccc2[nH]1,14.5%
